This note sets out measurements from PubChem BioAssay (NCATS).

Test [1] deals with Nanoluciferase (engineered Oplophorus gracilirostris luciferase). Put plainly: Primary Nanoluciferase (NLuc) qHTS assay for identification of artifact compounds. (AID 1845222).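 Note: NLuc secreted into diluted conditioned medium of S16 cells.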 The method in brief:
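Using secreted nanoluciferase in S16 culture medium (0.22 um filtered, 1:55 dilution), compounds were preincubated 15 min at RT. Signal was generated with Nano-Glo reagent (1:100) over 5 min.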
On the technique in general: qHTS replaces the single test concentration by a dilution series.

Test [2] can be described thus: Primary redox qHTS assay for identification of artifact compounds. (AID 1845223). The method in brief:
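Redox-cycling detection via DTT (250 uM final) oxidation coupled to Amplex Red (25 uM)/HRP (250 mU/mL) in HBSS. 15 min preincubation plus 30 min after DTT, room temperature. Ex/Em 525/598 nm; 4-parameter Hill fit against DMSO and 10 uM DA3003.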

Test [3] in a line: Quantitative High-Throughput drug screen in 47 multiple myeloma cell lines against the NCATS MIPE library collection: FR4_PLB cell viability assay (AID 1918924; note: nearly all actives have a fitted effect of over 35% in size; note: potency is the fitted concentration of half-maximal effect). The method in brief:
(§1)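 qHTS of the MIPE 4.0 collection: 500 myeloma cells/well, 48 h drug exposure at 37C in 5% CO2, then CellTiter-Glo for 5 min at room temperature before luminescence reading.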

Test [4] is described as follows: Quantitative High-Throughput drug screen in 47 multiple myeloma cell lines against the NCATS MIPE library collection: Delta47_JCRB cell viability assay (AID 1918925; note: nearly all actives have a fitted effect of over 45% in size; note: potency is the fitted concentration of half-maximal effect). The method in brief:
(§2)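 Luminescent ATP measurement with CellTiter-Glo gives viability, scaled between DMSO-only wells (100%) and media-only wells (0%). Cells, 500 per well, faced library compounds for 48 hours at 37C.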

A short description of test [5]: Quantitative High-Throughput drug screen in 47 multiple myeloma cell lines against the NCATS MIPE library collection: AMO1_DSMZ cell viability assay (AID 1918927; note: nearly all actives have a fitted effect of over 30% in size; note: potency is the fitted concentration of half-maximal effect). The method in brief:
as §2

Test [6] can be described thus: Quantitative High-Throughput drug screen in 47 multiple myeloma cell lines against the NCATS MIPE library collection: ARD_JJKsccE7 cell viability assay (AID 1918929; note: potency is the fitted concentration of half-maximal effect). The method in brief: as §2
Test [7] can be described thus: Quantitative High-Throughput drug screen in 47 multiple myeloma cell lines against the NCATS MIPE library collection: Karpas620_DSMZ cell viability assay (AID 1918959). Note: nearly all actives have a fitted effect of over 30% in size. Note: potency is the fitted concentration of half-maximal effect. The method in brief: as §1
The nature of test [8]: Quantitative High-Throughput drug screen in 47 multiple myeloma cell lines against the NCATS MIPE library collection: KMM1_JCRB cell viability assay (AID 1918960). Note: nearly all actives have a fitted effect of over 30% in size. Note: potency is the fitted concentration of half-maximal effect. The method in brief:
(§3)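 Each line was plated at 500 cells/well and treated 48 h with library drugs. Viability came from CellTiter-Glo luminescence relative to DMSO and cell-free medium controls.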

Test [9] can be described thus: Quantitative High-Throughput drug screen in 47 multiple myeloma cell lines against the NCATS MIPE library collection: KHM11_PLB cell viability assay (AID 1918962). Note: nearly all actives have a fitted effect of over 35% in size. Note: potency is the fitted concentration of half-maximal effect. The method in brief:
as §1

Test [10] is described as follows: Quantitative High-Throughput drug screen in 47 multiple myeloma cell lines against the NCATS MIPE library collection: JIM3_ECACC cell viability assay (AID 1918963; note: nearly all actives have a fitted effect of over 35% in size; note: potency is the fitted concentration of half-maximal effect). The method in brief:
as §1

A short description of test [11]: Quantitative High-Throughput drug screen in 47 multiple myeloma cell lines against the NCATS MIPE library collection: JIM1_ECACC cell viability assay (AID 1918964; note: potency is the fitted concentration of half-maximal effect). The method in brief:
as §2

A short description of test [12]: Quantitative High-Throughput drug screen in 47 multiple myeloma cell lines against the NCATS MIPE library collection: INA6_PLB cell viability assay (AID 1918965; note: nearly all actives have a fitted effect of over 55% in size; note: potency is the fitted concentration of half-maximal effect). The method in brief:
as §2

A short description of test [13]: Quantitative High-Throughput drug screen in 47 multiple myeloma cell lines against the NCATS MIPE library collection: Karpas25_ECACC cell viability assay (AID 1918968; note: nearly all actives have a fitted effect of over 35% in size; note: potency is the fitted concentration of half-maximal effect). The method in brief: as §2
Test [14] is described as follows: Quantitative High-Throughput drug screen in 47 multiple myeloma cell lines against the NCATS MIPE library collection: KMS27_JCRB cell viability assay (AID 1918970). Note: nearly all actives have a fitted effect of over 30% in size. Note: potency is the fitted concentration of half-maximal effect. The method in brief:
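Myeloma cells (500 per well) were exposed to MIPE 4.0 compounds for 48 h at 37 °C, 5% CO2; viability was read as ATP luminescence with CellTiter-Glo, normalized to DMSO-only (100%) and media-only (0%) wells.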

A short description of test [15]: Quantitative High-Throughput drug screen in 47 multiple myeloma cell lines against the NCATS MIPE library collection: KMS12BM_JCRB cell viability assay (AID 1918971). Note: nearly all actives have a fitted effect of over 35% in size. Note: potency is the fitted concentration of half-maximal effect. The method in brief:
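Steps: seed 500 cells per well; pin-transfer MIPE 4.0 library; incubate 48 h at 37C, 5% CO2, humidified; add CellTiter-Glo, 5 min room temperature; read luminescence.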

Test [16] in a line: Quantitative High-Throughput drug screen in 47 multiple myeloma cell lines against the NCATS MIPE library collection: EJM_DSMZ cell viability assay (AID 1918926; note: nearly all actives have a fitted effect of over 30% in size; note: potency is the fitted concentration of half-maximal effect). The method in brief:
as §2

A short description of test [17]: Quantitative High-Throughput drug screen in 47 multiple myeloma cell lines against the NCATS MIPE library collection: ARP1_JJKsccF8 cell viability assay (AID 1918928; note: nearly all actives have a fitted effect of over 40% in size; note: potency is the fitted concentration of half-maximal effect). The method in brief: as §3
Test [18] is described as follows: Quantitative High-Throughput drug screen in 47 multiple myeloma cell lines against the NCATS MIPE library collection: H1112_PLB cell viability assay (AID 1918967; note: nearly all actives have a fitted effect of over 30% in size; note: potency is the fitted concentration of half-maximal effect). The method in brief:
as §2

Test [19] is described as follows: Quantitative High-Throughput drug screen in 47 multiple myeloma cell lines against the NCATS MIPE library collection: Karpas417_ECACC cell viability assay (AID 1918961). Note: potency is the fitted concentration of half-maximal effect. Particulars: Karpas417 myeloma viability, CellTiter-Glo ATP luminescence, 48 h; viability (% of DMSO): at 45.8 µM (top of the series). The method in brief:
as §2

SMILES strings stand for the structures. A number with no mark means an inactive call. Inconclusive results are not listed. Active and inactive are the calls of the source. Calls come from the whole dose curve; as a rule, active = well fitted curve in the direction sought with a large enough effect; inconclusive = small, poorly fitted or top-dose-only effect, or another doubt; inactive = no such curve, though single readings can be large; an effect the other way counts as inactive or inconclusive.

For `O=C(NOCC1CC1)c1ccc(F)c(F)c1Nc1ccc(I)cc1Cl`, the compound was called inactive in test [1] and in test [2]. Further, the Potency in test [3] was 23.5 µM (active); in test [4], 20.9 µM (active); in [5], 6.62 µM (active); in test [6], 11.8 µM (active); in test [7] it was 0.372 µM (active); in test [8] it was 6.62 µM (active). The Potency in test [9] is 0.0235 µM (active); in test [10], 6.62 µM (active); in test [11], 9.35 µM (active); in [12] it was 9.35 µM (active); in test [13], 11.8 µM (active); in test [14] it was 4.18 µM (active). Further, the Potency in test [15] was 20.9 µM (active).
For `CCC1=C(C)CN(C(=O)NCCc2ccc(S(=O)(=O)NC(=O)NC3CCC(C)CC3)cc2)C1=O` (configuration not stated), the call in test [1] and in test [2] was inactive. Besides, the Potency entry in [3], in [4], in test [16], in [5], in test [17] and in test [6] was “inactive” in each case. The Potency result in [7], in test [8], in test [9], in [10], in test [12] and in test [18] was “inactive” throughout. Further, the Potency entry in test [13] and in [14] was “inactive” each time.
For the compound `Cc1cc2c(s1)Nc1ccccc1N=C2N1CCN(C)CC1`, the compound was called inactive in test [1] and in test [2]. The Potency entry in test [3], in test [4], in test [16], in test [5], in [17] and in [7] was “inactive” in each case. For the same compound, the Potency entry in test [8], in test [19], in test [11], in test [18] and in [14] was “inactive” each time. Moreover, the Potency in test [13] was 3.32 µM (active).
On to `COc1cc2c(N3CCN(C(=O)Nc4ccc(OC(C)C)cc4)CC3)ncnc2cc1OCCCN1CCCCC1`, for which the outcome in test [1] and in test [2] was inactive. The Potency was 8.33 µM (active) in test [4], 8.33 µM (active) in [9], 3.72 µM (active) in test [12] and 9.35 µM (active) in test [13]. The Potency result in [5], in test [6], in test [7], in test [8] and in test [14] was “inactive” each time.
Consider `COc1ccccc1N1CCN(CCN(C(=O)C2CCCCC2)c2ccccn2)CC1`, for which the outcome in test [1] was inactive. For the same compound, the Potency result in test [3], in test [16], in [17], in test [13] and in test [15] was “inactive” in each case. Also, the Potency in test [4] was 10.5 µM (active); in test [5] it was 2.96 µM (active); in test [6], 1.18 µM (active); in test [14] it was 9.35 µM (active).
Turning to `Cc1cc(C2CCCCC2)n(O)c(=O)c1`, the Potency is 6.62 µM (active) in test [3]; 6.62 µM (active) in [4]; 16.6 µM (active) in test [16]; 7.43 µM (active) in [5]; 9.35 µM (active) in [17]; 9.35 µM (active) in [6]. Moreover, the Potency in test [7] was 8.33 µM (active); in [8], 9.35 µM (active); in test [19] it was 2.96 µM (active); in test [9], 4.69 µM (active); in [10], 8.33 µM (active); in [11], 3.32 µM (active). The Potency in test [12] was 6.62 µM (active); in test [18], 13.2 µM (active); in test [13], 3.32 µM (active); in test [14] it was 5.26 µM (active); in test [15] it was 8.33 µM (active).
Regarding `CC(=O)O[C@H]1C(=O)[C@@]2(C)C([C@H](OC(=O)c3ccccc3)[C@]3(O)C[C@H](OC(=O)[C@H](O)[C@@H](NC(=O)c4ccccc4)c4ccccc4)C(C)=C1C3(C)C)[C@]1(OC(C)=O)CO[C@@H]1C[C@@H]2O` (some centres not stated), the compound was classed as inactive in test [1] and in test [2]. Also, the Potency result in test [3], in test [16], in test [17], in test [9], in test [10] and in test [13] was “inactive” each time. The Potency result in test [15] was “inactive”.
